From PubChem BioAssay (NCI)
Compounds without any hit were thinned out: in the full panel of roughly 79,000, 15% have a hit. Active and inactive are the calls of the source. No stated cut-off is given here; in the data, active means growth inhibition above about 70%; inactive means the rest.

Experiments:
[1] = NCI Yeast Anticancer Drug Screen. Data for the rad52 strain (AID 147);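 further: 0% = growth of vehicle-treated control cultures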; conditions: S. cerevisiae rad52 mutant growth inhibition, stronger effect = higher value
In short: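 Read-out: growth inhibition versus vehicle-treated controls. Cells were a DNA repair-deficient yeast strain treated with compounds.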

[2] = NCI Yeast Anticancer Drug Screen. Data for the wt1 strain (AID 149);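 further: 0% = growth of vehicle-treated wt1 cultures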; conditions: S. cerevisiae wt1 strain (SPY 50644) growth inhibition, stronger effect = higher value
In short: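 Yeast wt1 strain exposed to compounds; growth inhibition measured relative to vehicle-treated controls.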

[3] = NCI Yeast Anticancer Drug Screen. Data for the rad50EPP+ strain (AID 151);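 further: 0% = growth of vehicle-treated control cultures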; conditions: S. cerevisiae rad50 mutant strain, stronger effect = higher value
In short: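 Growth inhibition read against vehicle controls in rad50EPP+ yeast, a strain altered in DNA damage repair, after compound exposure.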

[4] = NCI Yeast Anticancer Drug Screen. Data for the rad50 strain (AID 155);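 further: 0% = growth of vehicle-only cultures of the same strain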; conditions: S. cerevisiae rad50 strain growth inhibition, stronger effect = higher value
In short: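 Yeast carrying a defined DNA repair defect were exposed to test compounds, and growth was compared with vehicle-treated controls to give percent inhibition.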

[5] = NCI Yeast Anticancer Drug Screen. Data for the mec2-1 strain (AID 157); conditions: S. cerevisiae mec2-1 strain, stronger effect = higher value
In short: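 Yeast mec2-1 mutant treated with compound. Readout: growth inhibition vs vehicle controls.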

[6] = NCI Yeast Anticancer Drug Screen. Data for the rad14 strain (AID 159);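 further: 0% = growth of vehicle-treated control cultures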; conditions: S. cerevisiae rad14 strain growth inhibition, stronger effect = higher value
In short: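 Yeast cells carrying a defined DNA-repair defect were exposed to compounds, and growth inhibition was calculated relative to vehicle-treated control cultures.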

[7] = NCI Yeast Anticancer Drug Screen. Data for the sgs1 mgt1 strain (AID 161);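 further: 0% = growth of cultures given vehicle only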; conditions: S. cerevisiae sgs1 mgt1 strain, stronger effect = higher value
In short: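 Genetically altered yeast, compound exposure, growth inhibition relative to vehicle.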

[8] = NCI Yeast Anticancer Drug Screen. Data for the CLN2oe strain (AID 163);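 further: 0% = growth of vehicle-only control cultures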; conditions: S. cerevisiae CLN2oe strain, stronger effect = higher value
In short: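 Read-out: yeast growth inhibition, expressed relative to vehicle-only controls. The strain bears an engineered cell-cycle alteration.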

[9] = NCI Yeast Anticancer Drug Screen. Data for the bub3 strain (AID 167); conditions: S. cerevisiae bub3 mutant strain, stronger effect = higher value
In short: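 Compounds were applied to a genetically altered yeast strain carrying a cell-cycle control defect. Growth inhibition was scored against vehicle-treated controls.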

[10] = NCI Yeast Anticancer Drug Screen. Data for the wt2 strain (AID 169);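 further: 0% = growth of vehicle-treated yeast cultures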; conditions: S. cerevisiae wt2 strain growth inhibition, stronger effect = higher value
In short: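 Read-out: growth inhibition versus vehicle-treated control cultures after compound exposure of the yeast strain.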

[11] = NCI Yeast Anticancer Drug Screen. Data for the mlh1 strain (AID 171);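 further: 0% = growth of vehicle-treated control cultures of the same strain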; conditions: S. cerevisiae mlh1 strain growth inhibition, stronger effect = higher value
In short: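 Read-out: growth inhibition versus vehicle controls. Strain: engineered yeast with a defined DNA repair or cell cycle defect, compound-treated.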

[12] = NCI Yeast Anticancer Drug Screen. Data for the sgs1 strain (AID 173);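 further: 0% = growth of vehicle-only control cultures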; conditions: S. cerevisiae sgs1 mutant, stronger effect = higher value
In short: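 Read-out: yeast growth inhibition relative to vehicle controls, following compound exposure of a strain with a defined DNA repair/cell cycle alteration.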

[13] = NCI Yeast Anticancer Drug Screen. Data for the mlh1 rad18 strain (AID 175); conditions: S. cerevisiae mlh1 rad18 strain growth inhibition, stronger effect = higher value
In short: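 Yeast w/ defined DNA-repair lesions; compound exposure; growth vs vehicle controls → % inhibition.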

[14] = NCI Yeast Anticancer Drug Screen. Data for the rad18 strain (AID 177); conditions: S. cerevisiae rad18 mutant growth inhibition, stronger effect = higher value
In short: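 Readout: growth inhibition vs vehicle controls. Cells: genetically altered yeast strain, DNA repair defect.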

[15] = at 5.0 µM (retest, dose inferred, filed as 0.5)
[16] = at 50.0 µM (retest, dose inferred, filed as 5.0)

Measured: growth inhibition

CC1(C)CC(=O)C(C(=O)Nc2cccs2)=C(O)C1
active: [1]; at 100.0 µM 99% | [2]; at 100.0 µM 99% | [3]; at 100.0 µM 98% | [4]; at 33.0 µM 70% | [4]; at 50.0 µM 88.8% | [4]; at 100.0 µM 98% | [5]; at 33.0 µM 78% | [5]; at 50.0 µM 93% | [5]; at 100.0 µM 98% | [6]; at 33.0 µM 92% | [6]; at 100.0 µM 98% | [7]; at 50.0 µM 93.3% | [8]; at 100.0 µM 99% | [9]; at 33.0 µM 82% | [9]; [16] 70% | [9]; at 50.0 µM 90.8% | [9]; at 100.0 µM 99% | [10]; at 100.0 µM 99% | [11]; at 33.0 µM 92% | [11]; at 100.0 µM 99% | [12]; at 33.0 µM 88% | [12]; at 100.0 µM 99% | [13]; at 50.0 µM 90.4% | [14]; at 100.0 µM 99%
inactive: [1]; at 1.2 µM -8% | [1]; at 3.7 µM 7% | [1]; at 11.0 µM 17% | [1]; at 33.0 µM 64% | [2]; at 1.2 µM 21% | [2]; at 3.7 µM 28% | [2]; at 11.0 µM 23% | [2]; at 33.0 µM 50% | [3]; at 1.2 µM -56% | [3]; at 3.7 µM -63% | [3]; at 11.0 µM -53% | [3]; at 33.0 µM 18% | [4]; at 1.2 µM 14% | [4]; at 3.7 µM 16% | [4]; [15] 26% | [4]; at 11.0 µM 18% | [4]; [16] 42% | [5]; at 1.2 µM 3% | [5]; at 3.7 µM -18% | [5]; [15] 6% | [5]; at 11.0 µM 20% | [5]; [16] 49% | [6]; at 1.2 µM -10% | [6]; at 3.7 µM 2% | [6]; at 11.0 µM 10% | [7]; [15] -5% | [7]; [16] 61% | [8]; at 1.2 µM 15% | [8]; at 3.7 µM 26% | [8]; at 11.0 µM 29% | [8]; at 33.0 µM 63% | [9]; at 1.2 µM 26% | [9]; at 3.7 µM 23% | [9]; [15] 16% | [9]; at 11.0 µM 41% | [10]; at 1.2 µM 4% | [10]; at 3.7 µM 14% | [10]; at 11.0 µM 17% | [10]; at 33.0 µM 60% | [11]; at 1.2 µM 1% | [11]; at 3.7 µM 4% | [11]; at 11.0 µM 30% | [12]; at 1.2 µM 8% | [12]; at 3.7 µM 23% | [12]; at 11.0 µM 38% | [13]; [15] -36% | [13]; [16] 2% | [14]; at 1.2 µM 1% | [14]; at 3.7 µM 1% | [14]; at 11.0 µM 7% | [14]; at 33.0 µM 48%

CCN(CC)CCNc1ccc2ncn3c4ccc(O)cc4c(=O)c1c23
inactive: [1]; at 1.2 µM 9% | [1]; at 3.7 µM 28% | [1]; at 11.0 µM 56% | [2]; at 1.2 µM 0% | [2]; at 3.7 µM -2% | [2]; at 11.0 µM -4% | [2]; at 33.0 µM -2% | [2]; at 100.0 µM 1% | [3]; at 1.2 µM -1% | [3]; at 3.7 µM 6% | [3]; at 11.0 µM 13% | [3]; at 33.0 µM 26% | [3]; at 100.0 µM 39% | [4]; at 1.2 µM 13% | [4]; at 3.7 µM 32% | [4]; [15] 65% | [4]; at 11.0 µM 65% | [4]; [16] 65% | [4]; at 50.0 µM -6.6% | [5]; at 1.2 µM -3% | [5]; at 3.7 µM -3% | [5]; [15] 18% | [5]; at 11.0 µM -2% | [5]; at 33.0 µM 4% | [5]; [16] 18% | [5]; at 50.0 µM 3.05%
active: [1]; at 33.0 µM 75% | [1]; at 100.0 µM 85% | [4]; at 33.0 µM 81% | [4]; at 100.0 µM 87%
